The values that follow come from PubChem BioAssay (Tox21).

Where “and” joins values, the source holds several entries; their conditions need not be identical. Identical values can stand only once. Records with an inconclusive call do not appear. Unmarked numbers belong to inactive results. Calls of active or inactive are those of the source. The call rests on the fitted dose curve; in most records, active means well fitted inhibition curve with a large enough effect in the repeat runs; inconclusive means weak or mixed curves; inactive means no such curve, though single readings can be large or run the other way.
On the % scale 0 is the no-effect control and ±100 the full control effect; potency means the concentration at half of the fitted maximal effect.

Chain of Estrogen receptor (Homo sapiens) (P03372 whole entry, looked up): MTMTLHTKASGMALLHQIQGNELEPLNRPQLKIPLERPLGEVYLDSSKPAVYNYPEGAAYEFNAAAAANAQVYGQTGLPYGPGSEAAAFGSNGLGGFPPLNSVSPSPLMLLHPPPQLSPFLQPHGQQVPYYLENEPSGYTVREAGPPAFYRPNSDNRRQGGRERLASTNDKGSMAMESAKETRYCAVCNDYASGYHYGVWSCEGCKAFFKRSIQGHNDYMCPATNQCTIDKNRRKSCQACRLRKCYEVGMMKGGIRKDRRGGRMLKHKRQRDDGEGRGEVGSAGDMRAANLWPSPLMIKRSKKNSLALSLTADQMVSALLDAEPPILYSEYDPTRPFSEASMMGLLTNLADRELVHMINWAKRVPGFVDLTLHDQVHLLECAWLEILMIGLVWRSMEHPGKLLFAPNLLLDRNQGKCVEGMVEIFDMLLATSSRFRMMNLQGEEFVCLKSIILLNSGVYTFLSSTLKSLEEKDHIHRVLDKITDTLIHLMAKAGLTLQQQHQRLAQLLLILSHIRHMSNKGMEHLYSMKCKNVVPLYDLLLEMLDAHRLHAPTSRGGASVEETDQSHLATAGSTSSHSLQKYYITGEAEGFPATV

In the assay the target is Estrogen receptor (Homo sapiens) (UniProt P03372). The assay is described as follows: qHTS assay to identify small molecule antagonists of the estrogen receptor alpha (ER-alpha) signaling pathway using the BG1 cell line in the presence of 0.1 nM 17-beta-estradiol (AID 1259244). Further: nearly all actives have a fitted effect of over 50% in size. The settings on record: VM7Luc4E2 (BG1) ERE-luciferase, antagonist mode, 0.1 nM E2, 22 h; series mostly up to 92.4 µM; activity change, negative = inhibition: at the top concentration. An excerpt:
National Center for Advancing Translational Sciences [NCATS]
NIH Chemical Genomics Center [NCGC]
U.S. Environmental Protection Agency [EPA]
National Institutes of Environmental Health Sciences [NIEHS]
National Toxicology Program [NTP]
U.S. Food and Drug Administration [FDA]
Estrogen receptor (ER), a member of the nuclear hormone receptor plays an important role in development, metabolic homeostasis and reproduction. Two subtypes of ER, ER-alpha and ER-beta, have similar expression patterns with some uniqueness in both types. Endocrine disrupting chemicals (EDCs) and their interactions with steroid hormone receptors like ER causes disruption of normal endocrine function. Therefore, it is important to understand the effect of environmental chemicals in ER signaling pathway. For identifying ER antagonists, VM7Luc4E2 cell line was used to screen against Tox21 compound libraries.
VM7Luc4E2 cell line (provided by Denison MS, University of California) endogenously express full-length ER-alpha and is stably transfected with a plasmid containing four estrogen responsive elements (ERE) upstream of a luciferase reporter gene. The current screening for identification of ER-alpha inhibitors against Tox21 compound libraries used lower concentration (0.1 nM) of 17beta-Estradiol as a stimulator.
Tox21 Assay Protocol Summary:
VM7Luc4E2 cells were cultured in phenol red free assay medium containing 10% charcoal stripped FBS for 5 days prior to the assay. The cells were dispensed at 4,000 cells/well in 4 uL of assay medium into white wall/solid-bottom 1536-well plates (Corning Life Sciences, Corning, NY) using a Multidrop Combi (ThermoFisher Scientific, Waltham, MA) dispenser. After the assay plates were incubated at 37C and 5% CO2 for 24 hr, 23 nL of compounds dissolved in DMSO, positive controls or DMSO only was transferred to the assay plates by a Pintool station (Kalypsys, San Diego, CA). The transfer of compounds was followed by the addition of 1 uL of 0.1 nM (final concentration) agonist (17beta-Estradiol)/assay medium using a Flying Reagent Dispenser (FRD, Aurora Discovery, San Diego, CA). The plates were incubated at 37C and 5% CO2 for 22 hr. For luciferase reporter gene assay, 4 uL of ONE-Glo reagent (Promega Corporation, Madison, WI) was added to each well using the FRD and after 30 min incubation at room temperature luminescence intensity was measured using ViewLux plate reader (PerkinElmer, Shelton, CT).
In general terms: Quantitative high-throughput screening tests each substance at several concentrations.
In the case of `C[N+]1(CCC(C(N)=O)(c2ccccc2)c2ccccc2)CCCCC1`, the “activity change, negative = inhibition” value is 1.08% [at 42.5 µM].

Take `COC(=O)C1(O)c2ccccc2-c2ccccc21`: the “activity change, negative = inhibition” value was -7.3%.

Take `CC(C)OC(=O)Cc1ccccc1`: the “activity change, negative = inhibition” value is 0.853%.

As for `OCCSSCCO`, the “activity change, negative = inhibition” value is 1.58%.

With `NP(N)(=O)NC(=O)c1ccc(F)cc1`, the “activity change, negative = inhibition” value is -4.78% [at 42.5 µM].

In the case of `NC(=S)c1c(Cl)cccc1Cl`, the “activity change, negative = inhibition” value was -3.92%.

With `CCCCC(CC)CO[N+](=O)[O-]` (stereo not given), the “activity change, negative = inhibition” value was -6.93%.

Consider `OCC1CO1` (stereo not given), for which the Potency entry is “inactive”.

As for `COc1ccc(C(O)(c2cncnc2)C2CC2)cc1` (stereo not given), the “activity change, negative = inhibition” value is 2.74%.

`CCCCC1C(=O)NC(=O)N(C2CCCCC2)C1=O` (stereo not given): the “activity change, negative = inhibition” value is -6.8% [at 42.5 µM].

For `O=C(NC(=O)c1cc(F)c(F)cc1Cl)Nc1cc(F)ccc1N1CCC(C(=O)O)CC1`, the “activity change, negative = inhibition” value is 0.111% [at 42.5 µM].

As for `CCCC[N+](CCCC)(CCCC)CCCC`, the “activity change, negative = inhibition” value is -11%.

As to `Nc1ccccc1C(=O)OCC(O)CO` (stereo not given), the “activity change, negative = inhibition” value was 9.31% [at 42.5 µM].

As to `CCC[N+](CCC)(CCC)CCC`, the “activity change, negative = inhibition” value was -1.83%.

As to `CCNC(=O)NC(=O)/C(C#N)=N/OC`, the “activity change, negative = inhibition” value is 0.895%.

Turning to `CC(C)(C)NCC(O)c1cc(Cl)c(N)c(C(F)(F)F)c1` (stereo not given), the “activity change, negative = inhibition” value was 2.32% [at 42.5 µM].

`O=C(Cc1ccccc1)c1ccccc1`: the “activity change, negative = inhibition” value was 29.8%.

Turning to `CCOP(=S)(S)OCC`, the “activity change, negative = inhibition” value was -0.256%.

Take `CCOP(=S)(OCC)Oc1ccc(S(C)=O)cc1` (stereo not given): the “activity change, negative = inhibition” value is -14%.

For the compound `COc1cc(CC(C)N)c(OC)cc1Br` (stereo not given), the “activity change, negative = inhibition” value is -8.83%.

As for `O=C1c2ccccc2C(=O)N1SC(Cl)(Cl)Cl`, the Potency is 15.1 µM (active) and 21.7 µM (active).

With `SCc1ccccc1`, the “activity change, negative = inhibition” value is 25.4%.

For `CCCC1CCCCN1` (stereo not given), the “activity change, negative = inhibition” value is 2.99% [at 42.5 µM].

Regarding `C=CCN1C[C@H](C)N([C@H](c2ccc(C(=O)N(CC)CC)cc2)c2cccc(OC)c2)C[C@H]1C`, the “activity change, negative = inhibition” value was -8.34% [at 42.5 µM].

On to `CCCCC#N`, for which the “activity change, negative = inhibition” value is 0%.

For the compound `CC(O)CN1CCN(CC(=O)[O-])CCN(CC(=O)[O-])CCN(CC(=O)[O-])CC1.[Gd+3]` (stereo not given), the “activity change, negative = inhibition” value is 1.06% [at 42.5 µM].

For the compound `CC(C)c1ccc(OP(=O)(Oc2ccc(C(C)C)cc2)Oc2ccc(C(C)C)cc2)cc1`, the Potency result was “inactive”.

With `Nc1ccc2c(c1)Cc1ccccc1-2`, the “activity change, negative = inhibition” value is 16.7%.

Turning to `COCc1cnc(C2=NC(C)(C(C)C)C(=O)N2)c(C(=O)O)c1` (stereo not given), the “activity change, negative = inhibition” value is 0.184%.

For the compound `CC(C)c1ccc(NC(=O)N(C)C)cc1`, the “activity change, negative = inhibition” value was 37.4%.

`CC(C)C1(C)N=C(c2ncccc2C(=O)O)NC1=O` (stereo not given): the “activity change, negative = inhibition” value is 5.24%.

For the compound `C#CC(O)(C=CCl)CC` (stereo not given), the “activity change, negative = inhibition” value is -1.52% [at 42.5 µM].

As for `CCOP(=S)(OCC)SCSc1cc(Cl)ccc1Cl`, the “activity change, negative = inhibition” value was 19.7%.

As for `O=CC=O`, the “activity change, negative = inhibition” value was 2.65%.

Turning to `CCOC(=O)NC(O)C(Cl)(Cl)Cl` (stereo not given), the “activity change, negative = inhibition” value was 11.2% [at 42.5 µM].

Regarding `C[N+]1(CCF)[C@@H]2CC[C@H]1CC(OC(=O)C(O)(c1ccccc1)c1ccccc1)C2` (stereo not given in full), the “activity change, negative = inhibition” value is -1.94% [at 42.5 µM].

Turning to `CCOC(=O)c1cn2nc(OP(=S)(OCC)OCC)cc2nc1C`, the “activity change, negative = inhibition” value was -10.7%.

In the case of `CCOc1cccc(C2(N3CCN(c4ccccc4)CC3)CCC(C)CC2)c1` (stereo not given), the “activity change, negative = inhibition” value is 18.1%.

As to `CCCN(CCC)C(=O)Cc1c(-c2ccc(Cl)cc2)nc2ccc(Cl)cn12`, the “activity change, negative = inhibition” value is -9.35% [at 42.5 µM].

For the compound `CNC(=O)Oc1cccc(N=CN(C)C)c1`, the “activity change, negative = inhibition” value is 13.5%.
